We go through 22 compounds from PubChem BioAssay (NCI).

Holding throughout (assay): NCI-60 one-dose screen, 48 h (100 = growth as untreated, 0 = no growth, -100 = all killed)
In one experiment the test system is SK-MEL-2 melanoma. As to conditions: 10 µM unless noted.
Another experiment concerns SN12C renal. The note with it: 10 µM unless noted.
In the next experiment the test system is UO-31 renal. As to conditions: 10 µM unless noted.
In a further experiment the test system is TK-10 renal. The note with it: 10 µM unless noted.
Another experiment has as its system CAKI-1 renal. The note with it: 10 µM unless noted.
The subject of a further experiment is A498 renal. The note with it: 10 µM.
The next experiment concerns HL-60(TB) leukemia. As to conditions: 10 µM unless noted.
The test system of the next experiment is CCRF-CEM leukemia. As to conditions: 10 µM unless noted.
In the next experiment the test system is ACHN renal. As to conditions: 10 µM unless noted.
In a further experiment the test system is EKVX NSCLC. As to conditions: 10 µM unless noted.

About 83,000 compounds went through this panel and 20% of them were active in at least one assay; those are over-represented in the sample as a whole.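 Testing used 96-well plates and a 48-hour single-concentration exposure. Example: -40 means 40% of the starting cells died.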 Values without a mark were called inactive. Calls of active or inactive are those of the source. Rule for the calls: active = growth percent below 10; inactive = the rest.

On to `C=CC12CCN(CC1)C(C(O)c1ccnc3ccc(OC)cc13)C2` (stereo unspecified), for which the growth is 97.3% with SK-MEL-2 melanoma; 83.5% in the experiment with SN12C renal; 48.3% in the experiment on UO-31 renal; 88.4% in the experiment on TK-10 renal; 69.8% in the experiment on CAKI-1 renal; 56.9% with A498 renal. Further, the growth in the experiment with HL-60(TB) leukemia was 60.7%; in the experiment on CCRF-CEM leukemia it was 75.8%.
With `C=CC[n+]1ccc(-c2cc[n+](CC=C)cc2)cc1`, the growth in the experiment on SN12C renal was 103%; in the experiment on UO-31 renal, 95%; in the experiment on TK-10 renal it was 126%; in the experiment with ACHN renal, 103%; with CAKI-1 renal, 94.2%; with A498 renal it was 100%. For the same compound, the values for the growth in the experiment on HL-60(TB) leukemia and with CCRF-CEM leukemia were 93.3% and 84.7%, respectively.
As to `C[C@]12CC[C@H]3[C@@H](CC[C@]4(O)C[C@@H](O[C@@H]5O[C@H](CO)[C@@H](O[C@@H]6OC[C@@H](O)[C@H](O)[C@H]6O)[C@H](O)[C@H]5O)CC[C@]34C=O)[C@@]1(O)CC[C@@H]2C1=CC(=O)OC1`, the growth was -32.6% (active) in the experiment with SK-MEL-2 melanoma; -32.1% (active) with SN12C renal; 6.18% (active) in the experiment on UO-31 renal; -6.98% (active) in the experiment on TK-10 renal; -5.08% (active) in the experiment on CAKI-1 renal; -9.04% (active) in the experiment on A498 renal. Also, the growth in the experiment with CCRF-CEM leukemia is -14.5% (active).
With `CCCCCCCCCCCCCC[P+](CCCCCC)(CCCCCC)CCCCCC`, the growth with SK-MEL-2 melanoma was -3.57% (active); with UO-31 renal it was -36.6% (active); with TK-10 renal it was -43.3% (active); with ACHN renal it was -26% (active); in the experiment with CAKI-1 renal, 4.01% (active); with A498 renal, -48.3% (active). The growth in the experiment with HL-60(TB) leukemia is 43.1%; with CCRF-CEM leukemia, 26.5%.
For the compound `CCCc1cc(O)c2c3c(c(=O)oc2c1)CN(C)CC3`, the growth in the experiment with SK-MEL-2 melanoma was 97.7%; with SN12C renal it was 39.1%; in the experiment on UO-31 renal, 22.7%; in the experiment on TK-10 renal it was 47.3%; in the experiment on CAKI-1 renal, 4.68% (active); with A498 renal it was 15.4%. Also, the growth in the experiment with HL-60(TB) leukemia is 6% (active); with CCRF-CEM leukemia, 18.8%.
Turning to `O=[N+]([O-])c1cc([N+](=O)[O-])c(Nn2c3ccccc3c3ccccc32)c([N+](=O)[O-])c1`, the growth with SK-MEL-2 melanoma is -50.4% (active); in the experiment on SN12C renal it was 5.01% (active); in the experiment on UO-31 renal it was -3.91% (active); in the experiment with TK-10 renal, 0.75% (active); in the experiment on A498 renal, -43.2% (active); in the experiment with HL-60(TB) leukemia, -30.3% (active).
With `COc1ccc(C(=O)c2sc3nc4c(cc3c2N)N2CCC4CC2)cc1OC`, the growth was 93.4% in the experiment on SN12C renal; 52.8% in the experiment with UO-31 renal; 91.7% with TK-10 renal; 81.8% in the experiment on ACHN renal; 79.7% in the experiment with CAKI-1 renal; 116% in the experiment on A498 renal. Moreover, the growth with HL-60(TB) leukemia was 94.5%; in the experiment on CCRF-CEM leukemia, 74.7%.
Turning to `CCN(CC)c1ccc2c(c1)OC(N)=C(C#N)C2c1cc(OC)c2c(c1)OCO2` (stereo unspecified), the growth in the experiment on EKVX NSCLC was 41.7%; in the experiment with SN12C renal, 15.1%; with UO-31 renal, 34.7%; in the experiment with TK-10 renal, 59.3%; with ACHN renal it was 21.4%; in the experiment with CAKI-1 renal, 32.7%. Also, the results for the growth in the experiment on A498 renal and in the experiment on HL-60(TB) leukemia were -4% (active) and 13%, respectively.
In the case of `CO[C@H](C(=O)O)[C@@H]1Cc2cc3cc(OC4CC(OC5CC(O)C(O)C(C)O5)C(O)C(C)O4)c(C)c(O)c3c(O)c2C(=O)[C@H]1OC1CC(OC2CC(OC3CC(C)(O)C(O)C(C)O3)C(O)C(C)O2)C(O)C(C)O1` (stereo partly specified), the growth in the experiment with SN12C renal was 15.3%; in the experiment on UO-31 renal, 8.85% (active); with TK-10 renal, 24.2%; in the experiment with ACHN renal it was 2.89% (active); with CAKI-1 renal, 25.7%; in the experiment with A498 renal, -55.7% (active). Also, the results for the growth in the experiment on HL-60(TB) leukemia and in the experiment on CCRF-CEM leukemia were 41.3% and 23.8%, respectively.
In the case of `COc1cc(C=Nc2cc(Cl)cc(Cl)c2)ccc1N(CCCl)CCCl`, the growth was 113% with SK-MEL-2 melanoma; 87.6% in the experiment with SN12C renal; 66.6% in the experiment with UO-31 renal; 148% in the experiment with TK-10 renal; 63.3% with CAKI-1 renal; 65.2% in the experiment on A498 renal. For the same compound, the growth in the experiment with HL-60(TB) leukemia is 88.1%; in the experiment on CCRF-CEM leukemia, 56.4%.
In the case of `C[C@]12CC[C@H]3[C@@H](CC4SC(N)=NC45C/C(=N/NC(N)=O)CC[C@]35C)[C@@H]1CCC2=O` (stereo partly specified), the growth with EKVX NSCLC is -4.54% (active); in the experiment with SN12C renal, 18.1%; with UO-31 renal it was 85.8%; in the experiment with TK-10 renal, 49.2%; in the experiment with ACHN renal, 32.4%; in the experiment on CAKI-1 renal, 63%. In addition, the growth in the experiment on A498 renal is 91.6%; in the experiment with HL-60(TB) leukemia, 42.8%; in the experiment on CCRF-CEM leukemia, -5.86% (active).
Regarding `CC(=O)OCC1O[C@@H]([S-])C(OC(C)=O)[C@H](OC(C)=O)[C@@H]1OC(C)=O.[Au+].c1ccc(CN2[CH-]N(Cc3ccccc3)C(c3ccccc3)=C2c2ccccc2)cc1`, the growth is 23.6% in the experiment on SN12C renal; 45% in the experiment on UO-31 renal; 29.6% with TK-10 renal; 30.1% in the experiment with ACHN renal; 42.1% in the experiment with A498 renal; 7.57% (active) with CCRF-CEM leukemia.
For `ClCCN(CCCl)c1ccc(/C=N/Nc2ncnc3nc[nH]c23)cc1`, the growth in the experiment with SN12C renal was 67.2%; in the experiment on UO-31 renal it was 54.2%; in the experiment on TK-10 renal, 113%; in the experiment on ACHN renal, 74.8%; in the experiment on CAKI-1 renal, 64%; with A498 renal it was 98.4%. The values for the growth with HL-60(TB) leukemia and with CCRF-CEM leukemia were 92% and 42.4%, respectively.
Consider `NC(=O)c1c(Br)n(C2OC(CO)C(O)C2O)c2ncnc(N)c12` (stereo unspecified), for which the growth in the experiment on EKVX NSCLC was -2.28% (active); in the experiment with SN12C renal it was 13.4%; in the experiment on UO-31 renal, 1.86% (active); with TK-10 renal, 30.4%; in the experiment with ACHN renal, 12.1%; with A498 renal, -29.9% (active). The growth is -37.2% (active) in the experiment on HL-60(TB) leukemia and -34.4% (active) in the experiment on CCRF-CEM leukemia.
`COC(=O)[C@@H](C)C[C@H](Cc1ccccc1)NC(=O)c1csc([C@@H](C[C@H](C(C)C)N(C)C(=O)[C@@H](NC(=O)[C@H]2CCCCN2C)C2CCCCC2)OC(C)=O)n1`: the growth in the experiment on SK-MEL-2 melanoma was 11.2%; with SN12C renal, 12.6%; with UO-31 renal it was 31.7%; in the experiment on ACHN renal, 11.4%; with CAKI-1 renal, 14.5%; in the experiment on A498 renal it was -10.2% (active). In addition, the growth with HL-60(TB) leukemia is -51.9% (active); in the experiment with CCRF-CEM leukemia, 0.645% (active).
As for `C[C@@H]1C[C@@]2(C)[C@@H](CC[C@@H]3[C@@H]2CC[C@]2(C)C(=O)CC[C@@H]32)CC1=O`, the growth in the experiment with EKVX NSCLC is 86.5%; with SN12C renal, 103%; in the experiment on UO-31 renal, 96.3%; with TK-10 renal, 94%; with ACHN renal, 103%; in the experiment with CAKI-1 renal, -30.7% (active). Also, the growth with A498 renal is 71.9%; in the experiment with HL-60(TB) leukemia, 74.6%.
On to `COC(=O)[C@@]1(O)C[C@H]2O[C@]1(C)n1c3ccccc3c3c4c(c5c6ccccc6n2c5c31)C(=O)NC4`, for which the growth in the experiment with EKVX NSCLC is -30.9% (active); with SN12C renal, -47.2% (active); in the experiment with UO-31 renal it was -57.9% (active); in the experiment with TK-10 renal, -86.3% (active); in the experiment with ACHN renal, -27.3% (active); in the experiment with CAKI-1 renal, -97.5% (active). Further, the growth in the experiment with A498 renal was -96.6% (active); in the experiment with HL-60(TB) leukemia, -44.5% (active); in the experiment with CCRF-CEM leukemia, 0.604% (active).
For `N#Cc1c(Br)n(C2OC(CO)C(O)C2O)c2ncnc(N)c12` (stereo unspecified), the growth in the experiment with SN12C renal was 60.3%; in the experiment with UO-31 renal it was 42.3%; in the experiment on TK-10 renal, 115%; in the experiment with ACHN renal, 78.4%; in the experiment with A498 renal it was -16.3% (active); in the experiment with HL-60(TB) leukemia, -33.7% (active). Also, the growth in the experiment with CCRF-CEM leukemia is 8.19% (active).
Consider `C[C@@H]1O[C@@H](O[C@H]2C[C@@H](O)[C@]3(CO)C4C(CC[C@]3(O)C2)[C@@]2(O)CC[C@H](C3=CC(=O)OC3)[C@@]2(C)C[C@H]4O)[C@H](O)[C@H](O)[C@H]1O` (stereo partly specified), for which the growth was -59.9% (active) in the experiment on SK-MEL-2 melanoma; -22.5% (active) in the experiment with SN12C renal; -87.3% (active) in the experiment on UO-31 renal; -65% (active) with TK-10 renal; -73.4% (active) in the experiment on CAKI-1 renal; -6.39% (active) in the experiment on A498 renal. Moreover, the growth in the experiment on HL-60(TB) leukemia is -53.2% (active); with CCRF-CEM leukemia, -12% (active).
On to `COC(=O)CC[C@H](Cc1ccccc1)NC(=O)c1csc([C@@H](C[C@H](C(C)C)N(C)C(=O)[C@@H](NC(=O)[C@H]2CCCCN2C)C(C)C)OC(C)=O)n1`, for which the growth in the experiment with SK-MEL-2 melanoma was 54.1%; in the experiment on SN12C renal, 43.8%; with UO-31 renal it was 49.7%; in the experiment on TK-10 renal it was 42.5%; in the experiment on A498 renal, 5.63% (active); in the experiment on HL-60(TB) leukemia, 4.63% (active). The growth with CCRF-CEM leukemia is 19.8%.
Take `CCCCCCCC[N+](C)(CCCCCCCC)CCCCCCCC`: the growth is -94.1% (active) with SK-MEL-2 melanoma; -100% (active) in the experiment on UO-31 renal; -100% (active) in the experiment with TK-10 renal; -93.6% (active) in the experiment on ACHN renal; -98.6% (active) in the experiment on CAKI-1 renal; -100% (active) with A498 renal. The growth was 32% in the experiment with HL-60(TB) leukemia and 85.7% with CCRF-CEM leukemia.
`CN(C)C(=O)Oc1ccc(Br)cc1`: the growth with SN12C renal is 106%; in the experiment on UO-31 renal, 85.1%; in the experiment on TK-10 renal, 99.8%; in the experiment on ACHN renal it was 109%; in the experiment on CAKI-1 renal it was 95.5%; in the experiment on A498 renal it was 117%. Besides, the growth with HL-60(TB) leukemia was 102%; in the experiment on CCRF-CEM leukemia, 89.7%.
